In PubChem BioAssay AID651602 (The Scripps Research Institute Molecular Screening Center, 2012) one finds inhibition data, which are given here for 79 compounds.

SMILES strings stand for the structures. Where “and” joins values, the source holds several entries; their conditions need not be identical. Equal values may be shown once. Hit rate of the full screen: of about 360,000 compounds, about 950 (0.26%) were called active. This excerpt belongs to a sample that is enriched for actives. Unmarked numbers belong to inactive results. Rule as the data show it: active = inhibition above about 11%; inactive = the rest.

A short description of the test: growth loss of phage-infected E. coli, primary screen, RecBCD inhibitor project, absorbance, with phage, HTS (AID 651602). The settings on record: at 11.9 µM, hits give high values.
As to `CC(=O)C1=C(C)N(Cc2ccccc2)C(=S)NC1c1cccc(Br)c1` (centres undefined), the inhibition was 2.19%.
In the case of `CN(C)Cc1c(C(=O)N/N=C/c2ccccc2OCc2ccc(F)cc2)nnn1-c1nonc1N`, the inhibition is -5.79%.
Turning to `COC(=O)[C@]12C[C@H](CC(=O)NCc3ccc(C)o3)C(=O)N(CCC3=CCCCC3)C1=C[C@H](C(C)(C)C)O[C@@H]2C`, the inhibition was 1.32%.
In the case of `O=C(Nc1cc(-c2ccccc2)nn1-c1ccccc1F)c1ccc([N+](=O)[O-])cc1`, the inhibition is 3.65%.
For the compound `O=C(NCc1ccccc1)[C@@H]1CCCN1C(=O)[C@@H](NS(=O)(=O)c1ccc(F)cc1F)C1CCCCC1`, the inhibition was 3.12%.
Turning to `COC(=O)c1cc2c(c3c4cc(F)ccc4n(S(=O)(=O)c4ccccc4)c13)C(=O)N(Cc1ccccc1OC)C2`, the inhibition was 0.23%.
For the compound `CC(C)(C)C(=O)Nc1c(Br)c(C2CC2)nn1-c1ccccc1`, the inhibition was 97.8% (active).
On to `C[C@@H]1ON(C)[C@H]2C[C@H]3c4cc(N5CCOCC5)ccc4CCN3C[C@@H]12`, for which the inhibition was 1.27%.
Consider `COc1ccccc1NC(=S)N1CCN(c2ccc(F)cc2)CC1`, for which the inhibition is 2.7%.
Under `CC(C)CNc1cccc2c1S(=O)(=O)N[C@H](CC(C)C)CO2` stands 2%; under `COC(=O)[C@]12C[C@H](CC(=O)NCc3ccccc3)C(=O)N(CCC3=CCCCC3)C1=C[C@H](C(C)(C)C)O[C@@H]2C`, 1.16%; under `CCOc1ccc(N(CC(=O)Nc2ccccc2F)S(=O)(=O)c2c(C)[nH]c(=O)[nH]c2=O)cc1`, 3.53%.
With `C[C@H](O)[C@@H]1CN2CCc3ccc(-c4ccc5c(c4)OCO5)cc3[C@@H]2C[C@@H]1N(C)C(=O)C1CCCCC1`, the inhibition was 4.59%.
For `CN1CCN(c2cc3c(cc2F)c(=O)c(C(=O)O)cn3CCF)CC1` the value was 99.2% (active).
Regarding `CCOC(=O)c1ccc(NC(=O)Cn2cnc3cc(C)c(C)cc32)cc1`, the inhibition was 18.8% (active).
For `O=C(NS(=O)(=O)c1cccs1)[C@H]1O[C@@H](n2ccc(=O)[nH]c2=O)[C@H](O)[C@@H]1O` the value was 3.33%; for `COc1cccc(CNC(=O)[C@H]2CCCN2C(=O)[C@H]2CCCN2C(=O)c2cc(F)cc(F)c2)c1`, 0.85%.
Regarding `CCN1CCN(C(=O)N[C@@H](C(=O)N[C@@H]2C(=O)N3C(C(=O)O)=C(CSc4nnnn4C)CS[C@H]23)c2ccc(O)cc2)C(=O)C1=O`, the inhibition is 103% (active).
On to `C[C@H]1CN([C@@H](C)CO)C(=O)CCCn2nncc2CO[C@@H]1CN(C)C(=O)Nc1ccc(N2CCN(C)CC2)cc1`, for which the inhibition was 0.4%.
`CCOc1ccc(N(CC(=O)NC2CCCCCC2)S(=O)(=O)c2c(C)[nH]c(=O)[nH]c2=O)cc1`: the inhibition was 80.4% (active).
Consider `COC(=O)c1c(-c2ccc(OC)cc2)c2c(c3c4ccccc4n(S(=O)(=O)c4ccc(C)cc4)c13)C(=O)N(C)C2`, for which the inhibition is 1.94%.
On to `CO/N=C(\C(=O)N[C@@H]1C(=O)N2C(C(=O)O)=C(COC(C)=O)CS[C@H]12)c1csc(N)n1` (stereo in doubt), for which the inhibition was 101% (active) and 100% (active) and 99.7% (active).
Under `CC(C)(C)OC(=O)N/N=C/c1ccc(C(=O)O)cc1` stands 1.87%; under `CC1CCCN(c2cccc3c2S(=O)(=O)N(Cc2ccc(F)cc2)[C@@H](C)[C@H](c2ccccc2)O3)C1` (some centres undefined), 1.59%; under `CCCCNc1cccc2c1S(=O)(=O)N[C@@H](C)CO2`, 2%.
Take `CCOc1ccc(Cn2nnc(C(=O)Nc3ccc(OC)cc3OC)c2N)cc1`: the inhibition is 10.9% (active).
For `NC(=O)c1ncn([C@@H]2O[C@H](C(=O)O)[C@@H](O)[C@H]2O)n1` the value was 0.63%; for `CC(=O)N1C[C@@H](CO)[C@@H](N(C)C(=O)C(C)(C)C)C[C@H]1c1ccccc1Br`, 2.5%.
For `C[C@@H](CN1C2=NC[C@@H](Cc3ccccc3)N2C[C@H]1Cc1ccc(O)cc1)NC(=O)CCC1CCCCC1` the value was 2.48%; for `O=[N+]([O-])c1cc([N+](=O)[O-])c2cccnc2c1O`, -2.95%; for `O=C(Nc1ccccc1)Nc1nnc(COc2ccccc2F)s1`, 0.84%.
For `C=CC1=C(C(=O)O)N2C(=O)[C@@H](NC(=O)/C(=N\OCC(=O)O)c3csc(N)n3)[C@H]2SC1` the value was 99.8% (active); for `Nc1ncnc2c1ncn2[C@@H]1O[C@H](C(=O)N[C@@H](CCc2ccccc2)C(=O)NCC(=O)N2CCOCC2)[C@@H](O)[C@H]1O`, 2.03%.
With `COc1ccc(C2=CN(Cc3ccccc3)C(c3ccc(OC)cc3)CC2=O)cc1` (centres undefined), the inhibition was 3.64%.
For the compound `O=C1NC(=Nc2ccc(Cl)cc2)SC1Cc1cccc(Cl)c1Cl` (centres undefined), the inhibition is 3.76%.
On to `Nc1ncnc2c1ncn2[C@@H]1O[C@H](C(=O)N[C@@H](CCc2ccccc2)C(=O)N2CCCN(Cc3cccs3)CC2)[C@@H](O)[C@H]1O`, for which the inhibition was 2.53%.
For the compound `Cc1ccccc1C(=O)N[C@H](C(=O)N1CCC[C@H]1C(=O)NCc1ccccc1)C(C)C`, the inhibition was -1.25%.
Under `Cc1cn(C2OC[C@@H](O)[C@@H]2CO)c(=O)[nH]c1=O` (some centres undefined) stands 0.95%; under `CCCCCCn1cc(C(=O)O)c(=O)c2cc(F)c(N3CCCCC3)cc21`, 1.18%.
Consider `COc1cccc(CNC(=O)c2nnn(CC(=O)Nc3cc(Cl)ccc3C)c2N)c1`, for which the inhibition is -1.55%.
Under `COc1ccc2[nH]c(C)c(CCN(Cc3cccs3)C(=S)Nc3ccccc3OC)c2c1` stands 1.75%.
Under `COc1cccc(CNC(=O)[C@H]2CCCN2C(=O)[C@H]2CCCN2C(=O)c2ccc(F)cc2)c1` stands 1.78%; under `COc1cccc(CC(=O)N2CCN(C(=O)C(=O)c3cccc(C(F)(F)F)c3)CC2)c1`, 0.39%.
Under `N#Cc1cccc(C(=O)NCC2CCN(C(=O)C(=O)c3cc4ccccc4o3)CC2)c1` stands 1.78%; under `CC1=C(C/C=C(\C)CCCC(C)CCCC(C)CCCC(C)C)C(=O)c2ccccc2C1=O` (centres undefined), 99.2% (active).
For the compound `COc1c(N2CCN(C(=S)Nc3ccccc3F)C(C)C2)c(F)cc2c(=O)c(C(=O)O)cn(C3CC3)c12` (centres undefined), the inhibition is 99.2% (active).
Turning to `Nc1[nH]c(C(=O)c2ccccc2)c(-c2ccc(Cl)cc2Cl)c1C(=O)c1ccccc1`, the inhibition was 3.17%.
Under `O=C(COc1cc(Cl)c(Cl)cc1Cl)NCCc1ccccn1` stands -0.15%; under `COC(=O)N1Cc2ccnnc2CC1c1ccccc1Br` (centres undefined), 3.01%; under `CCOC(=O)C1=C(CSc2nnnn2C)N(C)C(=O)NC1c1ccccc1` (centres undefined), 3.2%.
For `O=C(Nc1ccc(Br)cn1)c1ccc([N+](=O)[O-])o1` the value was 15.1% (active); for `CCCCCCCCN1C(=O)[C@@H](CC(=O)N2CCN(C(=O)OCC)CC2)C[C@@]2(C(=O)OC)C1=C[C@H](C1CCCC1)O[C@@H]2C`, 0.85%.
Under `CCOC(=O)N1CCN(C(=O)C[C@H]2C[C@@]3(C(=O)OC)C(=C[C@H](C4CCCC4)O[C@@H]3C)N(Cc3ccccc3)C2=O)CC1` stands -1.47%; under `OC(c1ccccc1)(c1ccccc1)C1CCN(CCCOc2ccc(-c3ccsc3)cc2)CC1`, -2.69%; under `O=C(NNC(=O)c1cc(S(=O)(=O)N2CCCCC2)ccc1Cl)c1ccccc1O`, 1.7%.
As to `O=C1c2ccccc2C2=Nc3ccccc3SC(c3ccccc3F)C12` (centres undefined), the inhibition was 19.6% (active).
With `CCn1cc(S(=O)(=O)c2cccc(C)c2)c(=O)c2cc(F)c(N3CCN(C)CC3)cc21`, the inhibition was 0.96%.
For the compound `COc1ccc(S(=O)(=O)Nc2ccc3c(c2)C(=O)N([C@H](C)CO)C[C@H](C)[C@@H](CN(C)C)OCCCC[C@H](C)O3)cc1`, the inhibition was 2.32%.
Under `Cc1ccc(N)cc1CN1CCN(c2ncc(Cc3ccccc3)cn2)CC1` stands 1.25%; under `O=C(O)Cn1cnc2c(NCc3ccccc3)ncnc21`, -1.71%; under `O=C(NCc1ccccc1)[C@H]1CCCN1C(=O)[C@H]1CCCN1C(=O)c1cc(F)cc(F)c1`, 2.09%.
For `COc1ccc(SSc2ccc(OC)cc2C(=O)O)c(C(=O)O)c1`, the inhibition was 3.45%.
With `COC(=O)Cc1nnn2c1[C@H](C)[C@H](c1ccccc1Br)OCC2`, the inhibition is -1.01%.
Under `C=C1c2c(Cl)ccc(O)c2C(O)=C2C(=O)[C@]3(O)C(O)=C(C(N)=O)C(=O)[C@@H](N(C)C)[C@@H]3[C@@H](O)C12` (some centres undefined) stands 102% (active); under `O=C(NN=Cc1ccccc1O)NN=Cc1ccccc1O`, 12.4% (active); under `O=S1(=O)c2ccc(Br)cc2-n2nncc2CN1Cc1cccc(Cl)c1`, -0.4%.
Under `CCOc1ccc(C(CCc2ccccc2)NC(=O)c2ccc(OC)c(OC)c2)cc1OCC` (centres undefined) stands -0.08%.
Consider `CC(C)c1ccc(NC(=O)CCN2C(=O)c3ccc([N+](=O)[O-])cc3C2=O)cc1`, for which the inhibition is -0.16%.
For `C=CC[C@]12C[C@@]3(O[C@H](c4ccc(C(F)(F)F)cc4)N=C3C[C@H](c3ccc(OC)cc3)[C@H]1C)N(C1CCN(Cc3ccccc3)CC1)C2=O` the value was 6.28%; for `Cc1ccc2nc(CN(C)C(=O)[C@@H](Cc3ccccc3)NC(=O)[C@H]3O[C@@H](n4ccc(=O)[nH]c4=O)[C@H](O)[C@@H]3O)[nH]c2c1`, 2.03%.
Regarding `C=CCn1c(SCC(=O)Nc2ccc(NC(C)=O)cc2)nc2sc(C)c(C)c2c1=O`, the inhibition is 5%.
For the compound `Cc1cc(NCCc2c[nH]c3ccccc23)ccc1Oc1cccnc1`, the inhibition was 1.27%.
For `NC(=O)NCCCC(=O)O` the value was 3.55%; for `CC1(C)OC(=O)C2=C(CC(CCc3ccccc3)OC2c2ccc(Cl)cc2)O1` (centres undefined), 0.56%; for `CCOC(=O)C1CSCCS(=O)(=O)N1Cc1ccc(Cl)cc1` (centres undefined), 0.55%.
For `CC1(C(=O)NS(=O)(=O)c2ccccc2)CCN1C(=O)Cc1ccc(-c2ccccc2)cc1` (centres undefined) the value was -0.69%; for `CN(O)C(=S)c1ccccc1`, 28.3% (active).
For `Nc1ncnc2c1ncn2C1OC(CO)CC1O` (centres undefined) the value was 3.4%.
As for `O=C1Nc2ccccc2C1=NN=Cc1ccco1`, the inhibition was -0.54%.
